Measurements reported in PubChem BioAssay (NCI).
“And” between values parts separate entries of the source, which are not always exact repeats. Identical values can stand only once. The panel holds about 83,000 compounds, 20% with a hit somewhere; the sample as a whole holds those more often.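 Compound tested at a single concentration for 48 hours in 96-well plates; a percent growth value below 10 was scored as active.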 The source made the active and inactive calls.

These molecules were tested on MDA-MB-468 breast (assay: NCI-60 one-dose screen, 48 h (100 = growth as untreated, 0 = no growth, -100 = all killed)). Conditions: 10 µM unless noted.

SMILES | growth
COc1ccc(OC)c(Nc2nnc(-c3cc(OC)c(OC)c(OC)c3)o2)c1 | 92% (inactive)
COc1cc(C(=O)/C=C/c2c(C(F)(F)F)nc3sccn23)cc(OC)c1OC | -53.4% (active)
N[C@H](C(=O)O)[C@@H]1CC(Cl)=NO1 | 29.4% [20 µM] (inactive)
O=C1c2cccnc2C(=O)c2c1c(C(=O)OCCCN1CCOCC1)c1ccccn21 | 4.71% (active)
CC1CCN(CCCCCOc2ccc3oc4ccc(Cl)cc4c(=O)c3c2)CC1 | 54.5% (inactive)
COc1ccc(C2CC(c3cc(OC)c(OC)c(OC)c3)=NN2)cc1 (stereo not given) | 66.6% (inactive)
COCCOc1ccc(-c2csc(NC(C)=O)n2)cc1NS(=O)(=O)c1cccc2c(N(C)C)cccc12 | 90.3% (inactive)
N#Cc1c(-c2ccccc2)nc(SCC(O)CN2CCOCC2)nc1N1CCOCC1 (stereo not given) | 76.7% (inactive)
c1ccc(-c2oc(-c3ccccc3)c3ccccc23)cc1 | 109% (inactive)
NS(=O)(=O)c1ccc(-c2cc(-c3nnc(SCC(=O)Nc4ccc(C(=O)/C=C/c5ccc(Cl)cc5)cc4)n3-c3ccccc3)c3ccccc3n2)cc1 | 84.5% (inactive)
COc1ccc(/C=C(\C#N)c2ccc([N+](=O)[O-])cc2)c2ccccc12 | 84.7% (inactive)
Nc1c(C(=O)c2ccc(Br)cc2)sc2nc3c(cc12)CCCC3 | 79.1% (inactive)
CCSc1ccc(C2C(Br)C(=O)N2c2cc(OC)c(OC)c(OC)c2)cc1 (stereo not given) | 27.7% (inactive)
COc1cccc(NC(=O)c2sc3nc4c(cc3c2N)CCCC4)c1 | 9.67% (active)
c1cc2cccc3c4cccc5cccc(c(c1)c23)c54 | 101% (inactive)
COc1cc(-c2cc(/C=C3\C(=O)Nc4ccccc43)[nH]n2)cc(OC)c1OC | 82% (inactive)
CN(C)CCCNC(=O)c1cncnc1Nc1ccc2c(ccn2Cc2cccc(F)c2)c1 | 52.6% (inactive)
O=[N+]([O-])c1ccc(-c2cc3c(Nc4ccc(Cl)c(C(F)(F)F)c4)ncnc3s2)cc1 | -10.2% (active)
O=c1ccn(C2OC(F)(CO)C(O)C2F)c(=O)[nH]1 (stereo not given) | 126% (inactive)
O=C(CCCC(=O)Nc1ccc(-n2nnc3cc(Cl)c(Cl)cc32)cc1)Nc1ccc(-n2nnc3cc(Cl)c(Cl)cc32)cc1 | 18.9% (inactive)

SMILES | growth
Cn1cc([C@@H]2Nc3ccc4[nH]ncc4c3[C@H]3[C@H]4CCC(C4)[C@H]32)c(C(F)(F)F)n1 | 53.4% (inactive)
Nc1nc2c([nH]1)c1[nH]c3ccccc3c1c1[nH]c3ccccc3c21 | -57.2% (active)
NC(=O)OCCO | 113% (inactive)
O=C(NCc1cccc(CNC(=O)Nc2nc3ccccc3[nH]2)c1)Nc1nc2ccccc2[nH]1 | -20.2% (active)
C=C(C)[C@@H]1CC[C@]2(C(=O)N3CCN(C)CC3)CC[C@]3(C)[C@H](CC[C@@H]4[C@@]5(C)C/C(=C/c6ccncc6)C(=O)C(C)(C)[C@@H]5CC[C@]43C)[C@@H]12 | 55.6% (inactive)
CC12O[C@H](C[C@@H](OC(=O)c3ccccc3)[C@H]1O)n1c3ccccc3c3c4c(c5c6ccccc6n2c5c31)C(=O)NC4=O | 81.1% (inactive)
COc1ccc2[nH]c(O)c(N=NC(=O)c3oc4ccccc4c3C)c2c1 | 19.9% (inactive)
COc1cc(C(=O)c2cnc(-c3c[nH]c4cccc(C)c34)[nH]2)cc(OC)c1OC | 2% (active)
C#Cc1cccc(Nc2ncnc3cc(NC(=O)CCl)ccc23)c1 | -60.8% (active)
CC(Br)c1nc2ccccc2cc1C(N)=O (stereo not given) | 105% (inactive)
Cc1ccc(CNc2ccc3nc(CCC4CCCCC4)[nH]c3c2)cc1 | -13.2% (active)
COc1cc2c(cc1-c1c(C)noc1C)ncc1nc(C3CCOCC3)n([C@H](C)COC(F)F)c12 | 40% (inactive)
CCOC(=O)C(Cc1cc(I)c(O)c(I)c1)NC(=O)c1ccccc1 (stereo not given) | 98.9% (inactive)
COc1ccc(/C=C/C(=O)c2ccc(NC(=O)CSc3nnc(-c4ccc5nc(-c6ccc(Cl)cc6)[nH]c5c4)o3)cc2)cc1 | 110% (inactive)
COC1CC2CCC(C)C(O)(O2)C(=O)C(=O)N2CCCCC2C(=O)OC(C(C)CC2CCC(O)C(OC)C2)CC(=O)C(C)C=C(C)C(O)C(OC)C(=O)C(C)CC(C)/C=C/C=C/C=C1C (stereo not given) | 23.3% (inactive)
CN(C)CCOc1ccc(/C(=C(/CCCl)c2ccccc2)c2ccccc2)cc1 | -57.1% (active)
COC(c1ccc2ccccc2c1)C(C)C(F)F (stereo not given) | 99.7% (inactive)
COc1ccc2[nH]c(=O)c(CN3CCN(c4nccc(-c5ccc(Cl)cc5)n4)CC3)cc2c1 | 88.6% (inactive)
CC(C)(C)n1nnnc1C(Nc1nccs1)c1cc2cccc3ccc4cccc1c4c32 (stereo not given) | -35.2% (active)
OC(c1cc(-c2ccc(C(F)(F)F)cc2)nc(C(F)(F)F)c1)C1CCCCN1 (stereo not given) | -88.4% (active) and -89.6% (active) and -76.3% (active)
